This is an account of results in PubChem BioAssay AID605 (National Center for Advancing Translational Sciences (NCATS), 2007).

Molecules are shown by their SMILES. About 35 (0.05%) of roughly 71,000 compounds were called active. The call rests on the fitted dose curve; in most records, active means well fitted curve in the direction sought with a large enough effect; inconclusive means small, poorly fitted or top-dose-only effect, or effect the other way; inactive means flat fitted curve, though single readings scatter. These entries were drawn from the full list.

The assay has as its target tRNA threonylcarbamoyladenosine biosynthesis protein TsaE (Escherichia coli (strain K12)) (UniProt P0AF67). Nature of the assay: qHTS Assay for Inhibitors of YjeE. The note with it: purified YjeE enzyme, qHTS inhibition assay. The procedure:
NIH Molecular Libraries Screening Centers Network [MLSCN]
NIH Chemical Genomics Center [NCGC]
Assay Provider: Eric Brown, McMaster University
YjeE is an essential E.coli protein of unknown function that binds adenosine diphosphate (ADP). A complex of YjeE and BODIPY Texas Red-labeled ADP probe (Invitrogen, catalog number A22359) is incubated with library members. Inhibitors of YjeE-ADP binding are detected by a decrease in the fluorescence polarization (FP) of the fluorophore. Purified YjeE was supplied by Chand Mangat and Eric Brown, McMaster University.
NCGC Assay Protocol Summary:
2 uM probe/10 uM YjeE in columns 1, 2, 5-48. Titration of ADP control (from 40 mM, then 1:2) pin-transferred to top half of column 2. Column 1 and bottom half of column 2 are neutral.
Two and a half uL of reagents were dispensed to 1536-well Greiner black plates. Compounds and controls (20 nL) were transferred via Kalypsys PinTool. The plates were incubated for 15 min at room temperature, and then read on ViewLux (Perkin-Elmer) High-throughput CCD imager using BODIPY polarization filter set and 30 seconds exposure time. During dispense, reagent bottle was kept submerged into 4 deg C water bath and all liquid lines were covered with aluminum foil to minimize probe and protein degradation.
Keywords: NIH Roadmap, MLSCN, MLI, MLSMR, qHTS, NCGC, YjeE
On the technique in general: Quantitative high-throughput screening tests each substance at several concentrations.
`CCCCC(CC)CN` (stereo not given): the result was inactive.
In the case of `Cc1ccccc1Nc1nc(N)nc(CN2CCN(c3ccccn3)CC2)n1` it was “inactive”; in that of `COc1c(F)c(F)c(-c2csc(N)n2)c(F)c1F`, “inactive”; in that of `COC(=O)[C@H]1C[C@@H]1[C@H](NC(=O)Oc1ccc(F)cc1)c1ccccc1`, “inactive”.
With `COC(=O)C(C)C1Sc2ccccc2NC1=O` (stereo not given), the outcome was inactive.
Regarding `CC(C)(CNCC(O)c1ccccc1)N1CCOCC1` (stereo not given), the compound was classed as inactive.
With `Cc1cnc(CNc2ncncc2-c2ccccc2Cl)cn1`, the result was inactive.
With `COc1ccc(C2C3=C(OC(C)=O)c4ccccc4C3=Nc3c2c(=O)n(C)c(=O)n3C)cc1` (stereo not given) the entry was “inactive”; with `Cn1c(-c2ccc(C(=O)c3ccccc3)s2)nc2ccccc21`, “inactive”; with `COc1ccccc1-c1nc(C(F)(F)F)c(OC)o1`, “inactive”.
In the case of `Nc1nc(N)c2[nH]c(CNc3ccc(C(=O)O)cc3)nc2n1` it was “inactive”; in that of `CCCc1nc2ccccc2c(=O)n1/N=C/c1ccc(O)c(O)c1`, “inactive”; in that of `CC(C)[C@@H](CC(=O)N[C@@H]1CCNC[C@H]1C(=O)N[C@H](CC(=O)N[C@@H](CCC(=O)O)CC(=O)O)Cc1ccccc1)NC(=O)C[C@H](CO)NC(=O)[C@@H]1CNCC[C@H]1N`, “inactive”.
Regarding `COc1ccc2nc(NC3=NCN(CC4CCCO4)CN3)nc(C)c2c1` (stereo not given), the result was inactive.
In the case of `Cc1cc(OCC(=O)O)c(Cl)cc1Cl` it was “inactive”.
Take `Cc1cc(NC(=O)COC(=O)c2ccc(F)c(S(=O)(=O)N3CCOCC3)c2)no1`: the result was inactive.
On to `COc1ccc(C(=O)CSc2nccc(=O)[nH]2)cc1`, for which the result was inactive.
In the case of `CCOC(=O)c1ccc(NC(=O)CS(=O)(=O)c2cn(CC)c3ccccc23)cc1` it was “inactive”.
As for `Cc1cc(=O)[nH]c(SCC(N)=O)c1C#N`, the outcome was inactive.
`CSCCC(NC(=O)c1ccc(=O)n(C)n1)c1nc2ccccc2[nH]1` (stereo not given): the result was inactive.
`O=C(NCc1ccc(Cl)cc1)c1cc2c(nc3sccn32)s1`: the compound was classed as inactive.
For the compound `CC(C)(C)NCC[C@@H](O)c1cc(C(F)(F)F)nc2c(C(F)(F)F)cccc12`, the compound was called inactive.
As for `COc1nc(Oc2ccc(=O)n(C)n2)nc(N(C)C)n1`, the call was inactive.
With `CCCCNC(=O)CSc1nccn1Cc1ccccc1`, the compound was classed as inactive.
With `C1CCC2OC2C1` (stereo not given), the compound was classed as inactive.
On to `O=c1c(-c2cc(F)cc(F)c2)nc2cnc(Oc3ccccc3)nc2n1C[C@H]1CCCO1`, for which the result was inactive.
As to `CCOC(=O)c1ccc(NC(=O)CSc2nnc(COc3ccccc3OC)n2C)cc1`, the outcome was inactive.
Regarding `C[C@]1(C(=O)NCCc2c[nH]c3ccccc23)C=C[C@@H](Cc2ccccc2)N1C(=O)c1ccccc1`, the compound was classed as inactive.
In the case of `N#Cc1ccc(C(c2nnnn2CCc2ccccc2)N2CCCCCC2)cc1` (stereo not given) it was “inactive”; in that of `COc1ccc(N2C(=O)C3CCCN3C2c2cccs2)cc1` (stereo not given), “inactive”; in that of `COc1ccc(C)cc1S(=O)(=O)NC1CCCCC1`, “inactive”.
`O=C1c2oc3ccccc3c(=O)c2C(c2cccc(O)c2)N1c1ccccn1` (stereo not given): the call was inactive.
With `CC(=O)CC(C)C`, the result was inactive.
For the compound `COC(=O)N1CCC2(CCCN(Cc3ccccc3OC)C2)CC1`, the result was inactive.
On to `COc1ccc(OC)c(Nc2nc(-c3ccc(O)c(O)c3)cs2)c1`, for which the result was inactive.
In the case of `FC(F)(F)c1ccccc1-c1cc(NCc2ccccc2)ncn1`, the call was inactive.
Take `CN1[C@@H]2CC[C@H]1CC(NC(=O)c1nn(C)c3ccccc13)C2` (stereo not given in full): the call was inactive.
For `C[C@]12CC[C@@H]3C(=CCc4cc(O)ccc43)[C@@H]1CCC2=O`, the result was inactive.
In the case of `Cc1cc(=O)n(C)c(=O)n1CCCNc1ccccc1` it was “inactive”.
With `CC(C)c1ccc2c([Si](C)(C)C)c3c(nc2c1)-c1cccc(=O)n1C3`, the result was inactive.
For the compound `COc1ccc(N2C(=O)CCC(C(=O)N(C)C3CCCCC3)C2c2ccc(OC)c(OC)c2)cc1` (stereo not given), the call was inactive.
Consider `C[N+](C)(CCCCCC[N+](C)(C)CCCN1C(=O)c2cccc3cccc(c23)C1=O)CCCN1C(=O)c2cccc3cccc(c23)C1=O`, for which the call was inactive.
Consider `COc1ccc(Cl)cc1S(=O)(=O)N1CCN(CC(=O)C(C)(C)C)CC1`, for which the outcome was inactive.
In the case of `CN1CCN(S(=O)(=O)c2ccc3[nH]cc(C(=O)O)c(=O)c3c2)CC1` it was “inactive”.
For the compound `Cc1ccc(C)c(N2CCN(C(=O)CCc3nc4ccccc4[nH]3)CC2)c1`, the call was inactive.
Regarding `O=Cc1c(Cl)cccc1Cl`, the compound was called inactive.
As to `COc1cccc(N(CC(=O)Nc2cccc(N(C)S(C)(=O)=O)c2)S(C)(=O)=O)c1`, the compound was classed as inactive.
With `COc1ccccc1NC1=NC2(CCCC2)N=C(N)N1` the entry was “inactive”.
With `CCOc1ccc2[nH]c(=O)c(C(c3nnnn3CCOC)N3CCOCC3)cc2c1` (stereo not given) the entry was “inactive”; with `COC(=O)C1(C)C=CC2(CCCCC2)N1C(C)=O` (stereo not given), “inactive”; with `CC/C=C/C/C=C/C/C=C/CCCCCCCC(=O)OCC`, “inactive”.
`O=C(OC(C(=O)NC1CCCC1)c1ccc(F)cc1)c1ccno1` (stereo not given): the call was inactive.
With `O=c1cnc2cnc(Nc3ccccc3)nc2n1Cc1ccc(F)cc1` the entry was “inactive”; with `COCCn1c(SCC(=O)Nc2cc(Cl)ccc2OC)nc2c(c1=O)SC(C)C2` (stereo not given), “inactive”; with `C=C(C)c1cccc(C(C)(C)NC(=O)N2CCN(c3ncccn3)CC2)c1`, “inactive”.
For the compound `O=C(Cl)c1ccccc1[N+](=O)[O-]`, the call was inactive.
`CCOC(=O)CN(C(=O)CN1CCOCC1)c1ccc(Br)cc1`: the compound was classed as inactive.
Take `CC(C)NC(=O)N1CC[C@@]2(CCCN(C(=O)c3ccco3)C2)C1`: the call was inactive.
With `S=c1[nH]nc(SCc2ccccc2Cl)c2[nH]cnc12` the entry was “inactive”; with `CSc1cccc(NC(=O)CSc2ccccc2)c1`, “inactive”.
Consider `Cc1ccc2oc(=O)c3cnn(CC(=O)N4CCN(c5ccccn5)CC4)c3c2c1`, for which the result was inactive.
For the compound `O=C(CNS(=O)(=O)c1cccc(C(F)(F)F)c1)Nc1ccccc1F`, the compound was called inactive.
`COC(=O)[C@@]1(Cc2ccccc2)[C@H]2c3cc(C(=O)N4CCCC4)n(Cc4ccc(C)o4)c3C[C@H]2CN1C(=O)c1ccccc1`: the outcome was inactive.
Turning to `COc1ncc2nc(-c3ccc(Cl)cc3)c(=O)n(C)c2n1`, the outcome was inactive.
For `CC(c1ccco1)N(C(=O)c1ccc(S(=O)(=O)N2CCCCC2)cc1)c1ccccn1` (stereo not given), the compound was classed as inactive.
With `CC(C)NS(=O)(=O)c1ccc(OCC(=O)Nc2ccc3c(c2)OCCO3)cc1` the entry was “inactive”; with `Cc1ccc(-n2c(SCC(=O)Nc3ccc4c(c3)OCO4)nnc2-c2ccoc2C)cc1`, “inactive”; with `CCOC(=O)NC(C(F)(F)F)(C(F)(F)F)P(=O)(c1ccccc1)c1ccccc1`, “inactive”.
`CCCC(=O)N1c2ccc(-c3csc(N)n3)cc2CC1C` (stereo not given): the compound was called inactive.
With `Cc1ccc(O)c(NC(=O)COc2cc(C)ccc2C)c1` the entry was “inactive”; with `COc1ccc(-c2nc3cnc(N(C)C)nc3n(Cc3cccs3)c2=O)cc1`, “inactive”; with `O=C(Cl)c1ccc([N+](=O)[O-])cc1`, “inactive”.
As to `Cc1cc(C)cc(N)c1`, the outcome was inactive.
Turning to `CCOC(=O)N1CCN(C(=O)C2CC(c3ccc(F)cc3)=NO2)CC1` (stereo not given), the result was inactive.
`Cc1ccc2c(c1)N(CC(=O)N1CCCc3ccccc31)C(=O)C(C)O2` (stereo not given): the call was inactive.
`CCOc1cccc(/C(O)=C2/C(=O)C(=O)N(CCOC)C2c2ccncc2)c1` (stereo not given): the outcome was inactive.
For `CC1CC(C)CN(CC(=O)Nc2ccc(S(N)(=O)=O)cc2)C1` (stereo not given), the outcome was inactive.
For the compound `CN(c1ccc(C(=O)N2CCc3ccccc3C2)cc1)S(C)(=O)=O`, the compound was classed as inactive.
`COc1ccccc1N1CCN(C(=O)c2cc3c(-c4ccc(Cl)cc4)nn(C)c3s2)CC1`: the call was inactive.
With `Cn1c(CC(=O)Nc2ccccc2)nnc1SCC(=O)c1ccccc1` the entry was “inactive”.
In the case of `Cc1nnc(NC2=NCCCCC2)o1`, the outcome was inactive.
Take `Cn1cc(-c2nc3cnc(N4CCNCC4)nc3n(CCc3ccccc3)c2=O)c2ccccc21`: the compound was called inactive.
As for `COc1cccc(Nc2ncc3ncc(=O)n(C4CC4)c3n2)c1`, the outcome was inactive.
Consider `CNC(=O)C1(C)C=CC2(CCCCC2)N1C(C)=O` (stereo not given), for which the outcome was inactive.
In the case of `COc1ccccc1CNc1ncnc2ccc(-c3ccc4c(c3)OCO4)cc12`, the compound was called inactive.
`COC(=O)[C@@]1(Cc2ccc(OC)cc2)[C@H]2c3cc(C(=O)N4CCCC4)n(Cc4ccc(OC(F)(F)F)cc4)c3C[C@H]2CN1C(=O)c1ccccc1`: the result was inactive.
Turning to `O=C(O)c1cccc(S(=O)(=O)NCCO)c1`, the call was inactive.
Take `COc1ccc(N)c(C)c1`: the call was inactive.
As to `O=C(Cn1ccc(=O)[nH]c1=O)Nc1ccc(C(=O)O)c(O)c1`, the compound was called inactive.
As for `COc1ccc(CC(=O)Nc2c3c(nn2-c2cccc(Cl)c2)CS(=O)C3)cc1` (stereo not given), the compound was called inactive.
Take `COCCCN1C(=O)C(=O)/C(=C(/O)c2ccc3c(c2)CC(C)O3)C1c1cccnc1` (stereo not given): the call was inactive.
With `Cn1cc(-c2nc3cncnc3n(-c3ccccc3)c2=O)c2ccccc21` the entry was “inactive”.
For the compound `Cc1cc(Cl)c(S(=O)(=O)NCCC(=O)O)cc1OCC(N)=O`, the result was inactive.
For `Cc1ccnc(SCCn2c(Br)nc3c2c(=O)[nH]c(=O)n3C)n1`, the result was inactive.
As for `CC(=NCc1ccc2c(c1)OCO2)C1=C(O)c2ccccc2C1=O`, the compound was classed as inactive.
For `Cc1ccc2c(c1)sc1ncc(NC(=O)c3ccccc3)c(=O)n12`, the call was inactive.
Turning to `CCCCOc1ccc(Cl)cc1CSc1nncn1N`, the result was inactive.
Take `CCN(Cc1cc2cc(C)ccc2[nH]c1=O)S(=O)(=O)c1ccccc1`: the compound was classed as inactive.
As to `CSCC[C@H](NC(=O)NCCc1ccc(F)cc1)C(=O)O`, the compound was classed as inactive.
As for `O=C(Cn1cc2c(n1)CCCCC2)NCCN1CCOCC1`, the compound was called inactive.
Turning to `CC(=O)Nc1ccc(NC(=O)CN2CCCC(C)C2)c(Cl)c1` (stereo not given), the call was inactive.
With `COCCn1c(=O)c(-c2cccc(F)c2)nc2cncnc21` the entry was “inactive”.
As for `Oc1cc2c(cc1O)CN(C(=S)NCCc1ccc(Cl)cc1)CCC2`, the outcome was inactive.
In the case of `CN=C(NC#N)NCCSCc1nc[nH]c1C`, the result was inactive.
As to `COC(=O)c1nc(NC(=O)c2ccc(Cl)cc2)n[nH]1`, the outcome was inactive.
With `NC(=O)CCCC1=NS(=O)(=O)c2ccccc2N1` the entry was “inactive”; with `COC(=O)c1c(NC(=O)CSc2nncs2)sc2c1CCCCC2`, “inactive”.
With `CC(=O)N(CC1CCCO1)C1(C(=O)NC2CCCC2)CCCCC1` (stereo not given), the compound was classed as inactive.
As for `COc1ccc2[nH]cc(CCNc3nc(-c4cccc(NS(C)(=O)=O)c4)nc4ccccc34)c2c1`, the result was inactive.
Consider `CCCCCN(C(=O)NC(=O)Nc1ccccc1OC)S(C)(=O)=O`, for which the compound was called inactive.
